Screening results (PubChem BioAssay)
DAX1 inh-1: inhibitors of human orphan nuclear receptor DAX1 (NR0B1). P51843. HEK293 Gal4-DAX1 luciferase reporter, luminescence. inhibition, % at 6.75 µM. 340,000 tested, 0.99% active. AID 504766;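 active means inhibition above the mean over all tested compounds plus 3 SD, cut at about 4.2% in these data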;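 further: 0% = DAX1-transfected cells with DMSO and 100% = empty-vector control cells with DMSO; inhibition shows as a rise in luminescence from relieved DAX1 repression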
Target sequence (P51843 207-470 limits assumed): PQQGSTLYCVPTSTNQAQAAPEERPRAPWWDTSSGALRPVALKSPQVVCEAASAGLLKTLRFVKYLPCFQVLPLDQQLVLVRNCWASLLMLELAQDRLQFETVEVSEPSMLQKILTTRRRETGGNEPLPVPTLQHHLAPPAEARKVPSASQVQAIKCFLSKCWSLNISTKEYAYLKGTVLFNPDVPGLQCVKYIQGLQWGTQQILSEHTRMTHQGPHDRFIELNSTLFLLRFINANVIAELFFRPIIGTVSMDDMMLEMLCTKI
SMARCA2 activ: increases SMARCA2 function in MMTV reporter cells. MG213 cells, MMTV-luciferase reporter, dexamethasone, overnight. activation, % at 9.1 µM. 370,000 tested, 1% active. AID 652017; in the data active means activation above about 7.8%;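 further: 0% = vehicle wells and 100% = reference activator wells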
DAX1 inh-2: blocks DAX1 repression of SF-1 activated StAR promoter; HEK293T StAR-luciferase reporter, SF-1/DAX-1 repression relief; inhibition, % at 6.8 µM; 370,000 tested, 1.1% active; AID 652010;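 active means inhibition above the mean over all tested compounds plus 3 SD, cut at about 3.6% in these data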;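 further: 0% = DAX-1 cells with DMSO and 100% = cells lacking DAX-1 with DMSO; higher inhibition means more luminescence from relief of DAX-1 repression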
ssDAF12 agonist: S. stercoralis DAF-12 activation, primary screen | activation, % at 6.8 µM | HEK293 ssDAF-12/GRIP1 lit1-tk-luc reporter, luminescence; % of 3 µM dafachronic acid response | 370,000 tested, 1% active | AID 652126;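 active means activation above the mean over all tested compounds plus 3 SD, cut at about 0.9% in these data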;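 further: 0% = DMSO-only wells and 100% = 3 µM delta7-dafachronic acid wells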
hcDAF-12 act: activates DAF-12 receptor from parasite H. contortus. HEK293 hcDAF-12 lit1-tk-luc reporter, luminescence; 0% DMSO, 100% Δ7-dafachronic acid. activation, % at 6.8 µM. 370,000 tested, 1.4% active. AID 652067;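 active means activation above the mean of all tested compounds plus 3 SD, cut at about 5.5% in these data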;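 further: 100% = response to 3 µM Δ7-dafachronic acid high control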
hgDAF-12 ag: activates the H. glycines DAF-12 receptor ligand-binding domain; activation, % at 6.8 µM; HEK293 GAL4-hgDAF12 UAS-luciferase reporter, agonist luminescence; normalized to butyrate control; AID 687014; 370,000 tested, 1.8% active;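 active means activation above a cutoff set at the mean of all screened compounds plus 3 SD, cut at about 10% in these data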;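 further: 0% = DMSO wells and 100% = sodium butyrate wells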
The depositor's hits bear a star; nt = no result given. Sampled rows, rich in hits. Any-hit rate of the full collection: about 4.8%.

SMILES	DAX1 inh-1	SMARCA2 activ	DAX1 inh-2	ssDAF12 agonist	hcDAF-12 act	hgDAF-12 ag
O=C1/C(=C\c2cccnc2)CCc2ccccc21	0	2	1	-1	-1	12*
CCCCN1C2CCCC1CC(NC(=O)c1ccccc1Cl)C2 (stereo not drawn)	4.7*	-1	0	-1	-2	2
COC(=O)Cc1c(OC)ccn(CCc2c[nH]c3ccccc23)c1=O	1	6	4.0*	0	5	10
O=C(NCCc1c[nH]c2ccccc12)/C(=C/c1cccnc1)NC(=O)c1ccco1	4.5*	-2	-1	0	0	-2
CC(=O)Nc1cccc(-c2nnc(-c3ccccc3)o2)c1	-1	4	0	-1	0	12*
CN(C)[C@H]1CCN([C@@H]2CS(=O)(=O)N[C@H]2COCc2ccccc2)C1	nt	-7	-2	-1	1	-3
CC(=O)Nc1sc(C)c(C)c1CN1CCN(Cc2ccccc2)CC1	-1	-2	0	-1	0	0
C/C(=C\C(=O)c1cccnc1)Nc1ccc(O)cc1	-1	0	-1	-1	-2	-3
O=C(NNC(=O)C1CC1c1ccccc1)c1cccc([N+](=O)[O-])c1 (stereo not drawn)	-1	4	0	0	0	1
Cc1ccc2nc(N3CCOCC3)c(C=O)cc2c1	8.2*	-1	0	-1	-2	1
Cc1nc(NC(=O)CN2CCOCC2)sc1-c1ccccc1	1	3	0	-1	0	8
CSc1nnc(SCC(=O)NC(=O)c2ccccc2)s1	2	-2	4.1*	-1	1	2
COc1ccc(Cl)cc1NC(=O)/C=C\C(=O)O	2	-2	-1	0.9*	5	1
COc1ccc2c(ccc[n+]2[O-])c1	0	0	0	-1	1	3
Cc1nn(CCOc2cccc(Br)c2)c(C)c1[N+](=O)[O-]	0	-4	0	-2	-1	1
COc1cccc(C(=O)Cn2c(NCCO)nc3ccccc32)c1	-1	1	0	-1	0	0
CCN(CC)CCNS(=O)(=O)c1ccc2c3c(cccc13)C(=O)N2	2	0	0	0	1	0
COc1ccccc1C(=O)NNC(=S)NC(=O)c1sc2ccccc2c1Cl	0	-2	1	1	6.1*	4
COc1ccc(-c2coc3c(C(=O)Nc4cccc(NS(C)(=O)=O)c4)cccc23)c(C)c1	nt	-3	-1	-2	-4	-2
COc1cc(OC)cc(C(=O)Nc2sc3c(c2C(N)=O)CCC3)c1	1	1	0	1.1*	1	7
COc1ccc(C(O)c2nc(-c3cccc(NC(C)=O)c3)cs2)cc1 (stereo not drawn)	nt	-2	0	-1	-2	3
Cc1c(C(=O)OCC(C)(C)CN(C)C)oc2ccccc12	2	3	4.0*	-1	0	7
O=[N+]([O-])c1ccc(Cl)c(C[n+]2cccc3ccccc32)c1	-1	1	0	1.5*	0	-2
O=C(Nc1nccs1)c1ccc(Cl)nc1	-1	0	0	0	5.9*	3
CCOCC(=O)Nc1nc2ccc(OCC)cc2s1	1	5	1	-1	3	11*
CN(C)CCCNC(=O)CC1C[C@H](C(=O)N2CCCCC2)[C@@]2(CCc3ccccc3)c3[nH]c4ccccc4c3CCN2C1=O (stereo partly drawn)	0	2	3.9*	-1	1	1
CCC(=O)N1CCN(c2ccc(NC(=O)c3ccc(Br)o3)cc2)CC1	0	1	0	-1	-1	0
Cc1ccc(NC(=S)NNC(=O)CSc2nnc(-c3ccc(C)cc3)n2C2CCCCC2)cc1	nt	-2	-1	-1	-4	0
Cc1ccccc1Cn1ccc(NC(=O)c2onc(C)c2Cl)n1	0	7.8*	2	-1	2	3
